Source: the OligoGym collection

Target: CSTF3
Assay: pooled miR-30 sensor sort-seq; sequence = guide strand
Settings: shRNA
Note: reference of the scale not given here.

| Sequence | sensor-assay potency score (higher = more potent) |
| --- | --- |
| TATAGAAGGAGCTACAACTGGG | 0.225 |
| TTTGTTTCCAAGAACCTTGTAA | 0.432 |
| TTCCATTCCAATTTTATCCAGT | -0.0677 |

Target: CT47A1
Assay: as above
Settings: shRNA

| Sequence | sensor-assay potency score (higher = more potent) |
| --- | --- |
| TTCTTCACCTTGTTTTCTGCAT | -0.231 |
| TTGACGGTTCTCTATGAGGATG | -1.48 |
| TTCTCTATGAGGATGTGGTCGT | 0.0532 |
| TATCTGAGTCCTCCTCGGCGCT | -1.49 |
| TTGTTTTCTGCATCCTTCTCTT | -0.0876 |
| TATGAGGATGTGGTCGTTGTGA | -0.634 |
